This is an account of results in PubChem BioAssay (NCI).

About 83,000 compounds went through this panel and 20% of them were active in at least one assay; those are over-represented in the sample as a whole.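 Percent growth is the endpoint: 0 to 100 indicates growth inhibition (40 means 60% inhibition), 0 means no net growth, and negative values indicate cell death.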 Unmarked numbers belong to inactive results. Calls of active or inactive are those of the source. The calls were made as follows: active = growth percent below 10; inactive = the rest.

The test system of this assay is SNB-75 CNS. In words: NCI-60 one-dose screen, 48 h (100 = growth as untreated, 0 = no growth, -100 = all killed). The conditions noted are these: 10 µM unless noted.
`Nc1cc2nc3ccccc3sc-2cc1=O`: the growth is 109%.

In the case of `Cc1noc(C)c1-c1cc(O)cc(C(O)c2ccccc2)c1` (configuration not stated), the growth is -13.2% (active).

On to `CCCCCC(=O)N(CCCC)CCCC`, for which the growth was 86.5%.

With `COc1ccc(/C=N\NC(=O)c2ccncc2)cc1O`, the growth was 74.8%.

Turning to `O=C(Cn1cc(CN2C(=O)c3ccccc3S2(=O)=O)nn1)Nc1ccc([N+](=O)[O-])cc1Cl`, the growth is 97.4%.

For `Oc1ccc(Nc2nccc(-c3ccc4ccccc4c3)n2)cc1`, the growth was 36%.

On to `O=C1C=CC(=O)c2c1nc1n2CCCC1`, for which the growth was 131%.

`Cc1cc(Nc2nc(N3CCOCC3)nc3ccccc23)n[nH]1`: the growth was -15.3% (active).

Consider `Cc1ccc(C2CC3c4ccccc4C2C2CCCCN32)cc1` (configuration not stated), for which the growth is 69.9%.

On to `Cc1csc2ccc(Cl)cc12`, for which the growth was 69.7%.

On to `O=S(=O)(Nc1ccc(F)c(Cl)c1)c1ccc(-c2cnc(C3CC3)o2)cc1`, for which the growth is -14.4% (active).

For `CC#Cc1nc2ccccc2c(=O)[nH]1`, the growth was -2.64% (active).

`C[C@H](CCC(=O)O)[C@H]1CC[C@H]2[C@@H]3CC[C@@H]4/C(=C\c5ccco5)C(=O)/C(=C\c5ccco5)C[C@]4(C)[C@H]3CC[C@]12C`: the growth was 101%.

Turning to `Cc1cc(Nc2nc(-c3cccnc3)nc3ccccc23)n[nH]1`, the growth was -32.9% (active).

`COc1cc(OC)c(/C=C/c2cc[n+](C)c3ccccc23)c(OC)c1`: the growth was -13.8% (active).

Take `CCCCCCCCCCCCCCCC[N+]1(CC)CCCC1`: the growth is -37% (active).

As to `CC(=O)OCC(=O)C1CCC=CC1OC(C)=O` (configuration not stated), the growth was 80.9%.
